In PubChem BioAssay (NCATS):
Results filed as inconclusive are left out. Active and inactive are the calls of the source. Calls follow the shape of the dose curve; as a rule, active = well fitted curve in the direction sought with a large enough effect; inconclusive = small, poorly fitted or top-dose-only effect, or another doubt; inactive = no such curve, though single readings can be large; an effect the other way counts as inactive or inconclusive.

Tests used:
[1] = qHTS of pediatric cancer cell lines to identify multiple opportunities for drug repurposing: Primary screen for TC32 cells (AID 1347089); also: nearly all actives have a fitted effect of over 60% in size
In short: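 Luminescent ATP read-out (CellTiter-Glo) of metabolically active TC32 cells after 48 h exposure. Concentration-response curves came from 11-point (MIPE, 0.78 nM–46 µM) or 8-point (NPC, 0.59 nM–46 µM) primary titrations; follow-up used 11 points.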

[2] = qHTS of pediatric cancer cell lines to identify multiple opportunities for drug repurposing: Primary screen for DAOY cells (AID 1347090); also: series mostly up to about 46 µM; nearly all actives have a fitted effect of over 55% in size
In short: (§1)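 Cell viability, CellTiter-Glo luminescence; 500-1,000 cells/well, 8- or 11-point titration, 48 h compound exposure at 37 degrees C, 5% CO2. Controls: DMSO neutral, bortezomib 2.3 µM final as positive.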

[3] = qHTS of pediatric cancer cell lines to identify multiple opportunities for drug repurposing: Primary screen for SJ-GBM2 cells (AID 1347091)
In short: as §1

[4] = qHTS of pediatric cancer cell lines to identify multiple opportunities for drug repurposing: Primary screen for A673 cells (AID 1347092); also: nearly all actives have a fitted effect of over 45% in size
In short: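 Cell viability of A673 measured by CellTiter-Glo ATP luminescence after 48 hours compound exposure. Dilution series spanned 0.78 nM to 46 µM (MIPE, 11-point) or 0.59 nM to 46 µM (NPC, 8-point); bortezomib 2.3 uM positive control.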

[5] = qHTS of pediatric cancer cell lines to identify multiple opportunities for drug repurposing: Primary screen for SK-N-MC cells (AID 1347093); also: series mostly up to about 46 µM
In short: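 Metabolically active cells were quantified by ATP-dependent luminescence (CellTiter-Glo, 15 min at room temperature) following 48 h treatment. Cells had been plated at 500-1,000 per well and settled for 5 h beforehand.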

[6] = qHTS of pediatric cancer cell lines to identify multiple opportunities for drug repurposing: Primary screen for BT-37 cells (AID 1347094); also: series mostly up to about 57 µM
In short: (§2)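 Plated cells (500-1,000 per well, growth media) were allowed to settle for 5 hours, treated with compound dilutions for 48 hours, then lysed with CellTiter-Glo for 15 min at room temperature before luminescence reading.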

[7] = qHTS of pediatric cancer cell lines to identify multiple opportunities for drug repurposing: Primary screen for NB-EBc1 cells (AID 1347095)
In short: as §2

[8] = qHTS of pediatric cancer cell lines to identify multiple opportunities for drug repurposing: Primary screen for U-2 OS cells (AID 1347096); also: nearly all actives have a fitted effect of over 50% in size
In short: (§3)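 Cells (500-1,000/well) rested 5 h, then received compounds for 48 h; metabolically active cells were measured by CellTiter-Glo luminescence. Final concentrations spanned up to 46 µM (MIPE, 11-point) or 0.59 nM-46 µM (NPC, 8-point) in primary screens, 11-point in follow-ups.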

[9] = qHTS of pediatric cancer cell lines to identify multiple opportunities for drug repurposing: Primary screen for Saos-2 cells (AID 1347097); also: nearly all actives have a fitted effect of over 40% in size
In short: as §2

[10] = qHTS of pediatric cancer cell lines to identify multiple opportunities for drug repurposing: Primary screen for SK-N-SH cells (AID 1347098); also: nearly all actives have a fitted effect of over 65% in size
In short: as §3

[11] = qHTS of pediatric cancer cell lines to identify multiple opportunities for drug repurposing: Primary screen for NB1643 cells (AID 1347099); also: nearly all actives have a fitted effect of over 50% in size
In short: as §2

[12] = qHTS of pediatric cancer cell lines to identify multiple opportunities for drug repurposing: Primary screen for LAN-5 cells (AID 1347100)
In short: as §3

[13] = qHTS of pediatric cancer cell lines to identify multiple opportunities for drug repurposing: Primary screen for BT-12 cells (AID 1347101); also: nearly all actives have a fitted effect of over 25% in size
In short: as §3

[14] = qHTS of pediatric cancer cell lines to identify multiple opportunities for drug repurposing: Primary screen for Rh18 cells (AID 1347102); also: nearly all actives have a fitted effect of over 65% in size
In short: as §3

[15] = qHTS of pediatric cancer cell lines to identify multiple opportunities for drug repurposing: Primary screen for MG 63 (6-TG R) cells (AID 1347105); also: nearly all actives have a fitted effect of over 50% in size
In short: as §2

[16] = qHTS of pediatric cancer cell lines to identify multiple opportunities for drug repurposing: Primary screen for control Hh wild type fibroblast cells (AID 1347106);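 also: series mostly up to about 46 µM; a drop in luminescence marks cytotoxicity and a rise apparent proliferation; nearly all actives have a fitted effect of over 55% in size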
In short: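 Cells (500-1,000/well) in growth media were settled 5 h at 37 degrees C, then given compounds for 48 h. Viability was read as CellTiter-Glo luminescence. Primary runs used MIPE at 11 points (0.78 nM-46 µM) and NPC at 8 points (0.59 nM-46 µM); follow-ups used 11 points.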

[17] = qHTS of pediatric cancer cell lines to identify multiple opportunities for drug repurposing: Primary screen for Rh30 cells (AID 1347107); also: series mostly up to about 46 µM; nearly all actives have a fitted effect of over 75% in size
In short: as §3

[18] = qHTS of pediatric cancer cell lines to identify multiple opportunities for drug repurposing: Primary screen for Rh41 cells (AID 1347108);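 also: series mostly up to about 46 µM; luminescence drop marks cytotoxic hits; nearly all actives have a fitted effect of over 70% in size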
In short: as §2

[19] = qHTS of pediatric cancer cell lines to identify multiple opportunities for drug repurposing: Primary screen for OHS-50 cells (AID 1347103); also: nearly all actives have a fitted effect of over 40% in size
In short: as §3

[20] = qHTS of pediatric cancer cell lines to identify multiple opportunities for drug repurposing: Primary screen for RD cells (AID 1347104); also: nearly all actives have a fitted effect of over 55% in size
In short: as §2

Measured: Potency

COc1cc(C[C@@H](C)N)c(OC)cc1Br
not listed: [19] | [20]
inactive: all other assays above

CCOC(=O)NC(O)C(Cl)(Cl)Cl (stereo not given)
not listed: [9]
inactive: all other assays above

CCOP(=S)(OCC)O/N=C(\C#N)c1ccccc1
inactive: all assays above

CCC(=O)C(CCN(C)C)(c1ccccc1)c1ccccc1
not listed: [10] | [13] | [14] | [19]
inactive: all other assays above

NC(=O)OCCCc1ccccc1
not listed: [11] | [15]
inactive: all other assays above

CC(C(O)c1ccccc1)N(C)C/C=C/c1ccccc1 (stereo not given)
not listed: [10] | [15] | [19]
inactive: all other assays above

CC(C)(O)C(Cl)(Cl)Cl
inactive: all assays above

COCC(=O)N(c1c(C)cccc1C)C(C)C(=O)OC (stereo not given)
inactive: all assays above

CC(C)NCC(O)c1ccc(N)c(C#N)c1 (stereo not given)
inactive: all assays above

COP(=S)(OC)Oc1ccc(Sc2ccc(OP(=S)(OC)OC)cc2)cc1
not listed: [15]
inactive: all other assays above

COP(=S)(OC)Oc1ccc(S(N)(=O)=O)cc1
inactive: all assays above

CC1N=C(N)OC1c1ccccc1 (stereo not given)
not listed: [11] | [15]
inactive: all other assays above

C[C@H]1CNCCc2ccc(Cl)cc21
not listed: [19]
inactive: all other assays above

OC(O)C(Cl)(Cl)Cl
not listed: [15]
inactive: all other assays above

C[C@]12CC[C@H]3[C@@H](CCC4=CC(=O)CC[C@@H]43)[C@@H]1CC[C@@H]2O
not listed: [10] | [11] | [15] | [19]
inactive: all other assays above

O=C(O)c1nn(Cc2ccc(Cl)cc2Cl)c2ccccc12
not listed: [15]
inactive: all other assays above

C[C@]12CC[C@H]3[C@@H](CC=C4C[C@@H](O)CC[C@@]43C)[C@@H]1CC[C@@H]2O
not listed: [11] | [15]
inactive: all other assays above

CCCC(C)C1(CC)C(=O)N=C(S)NC1=O (stereo not given)
inactive: all assays above

COP(=O)(OC)OC=C(Cl)Cl
not listed: [11]
inactive: all other assays above

CNC(=O)NC(O)C(Cl)(Cl)Cl (stereo not given)
not listed: [11]
inactive: all other assays above

Oc1c(Br)cc(Br)cc1Br
not listed: [11]
inactive: all other assays above

O=c1[nH]c2cc(Cl)ccc2n1C1CCNCC1
not listed: [11]
inactive: all other assays above

OC(c1ccccc1)(c1ccccc1)C1CCNCC1
not listed: [14] | [15] | [19]
inactive: all other assays above

O=C(CCCCl)c1ccc(F)cc1
inactive: all assays above

ClCCCN1CCN(c2cccc(Cl)c2)CC1
not listed: [11] | [19]
inactive: all other assays above

CCCC[N+]1(C)[C@@H]2CC(OC(=O)[C@H](CO)c3ccccc3)C[C@H]1[C@@H]1O[C@@H]12 (stereo not given in full)
inactive: all assays above

COc1cc(N)c(Cl)cc1C(=O)NC1CN2CCC1CC2 (stereo not given)
not listed: [11]
inactive: all other assays above

CCN1CCCC1CNC(=O)C(O)(c1ccccc1)c1ccccc1 (stereo not given)
inactive: all assays above

CC(C)(C)OC(=O)c1ncn2c1[C@@H]1CCCN1C(=O)c1c(Br)cccc1-2
not listed: [15]
inactive: all other assays above
